# Only a selection was taken, and hits are over-represented in it overall.
# ERK EGF inh: qHTS Assay for Inhibitors of the ERK Signaling Pathway using a Homogeneous Screening Assay; Stimulation with EGF. HEK293-V1b, EGF-stimulated phospho-ERK AlphaScreen. Potency, µM (series often up to 11.5 µM), for the others: at the top dose activity change, negative = inhibition, hits mostly inhibitors. hit rate 0.41% among 130,000. AID 1454, 2008; active = well fitted inhibition curve with a large enough effect;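 note: plate controls were stimulated vehicle wells for no effect and unstimulated vehicle basal for full effect; nearly all actives have a fitted effect of over 55% in size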
#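 Concentration-response of compounds against EGF-driven ERK phosphorylation in V1b-expressing HEK293 cells; 30 min preincubation, 5 min EGF, AlphaScreen detection; Normalized to DMSO basal and 25 nM EGF.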
# * hit, by the source's call; ! = not confirmed by another sample; [ ] = another dose, or the depositor's remark. Potency is the fitted concentration of half-maximal effect.
SMILES,ERK EGF inh
CCN(CC)CCCC(C)Nc1c2ccc(Cl)cc2nc2ccc(OC)cc12 (stereo not drawn),3%
CN(C(=O)COc1ccccc1C(=O)NCCOc1ccccc1)c1ccccc1,32µM*
COc1ccc(C2CC(=O)Oc3c(C(CCN4CCN(c5ccccc5)CC4)c4ccc(N(C)C)cc4)c(OC)cc(OC)c32)cc1 (stereo not drawn),16µM*
CC1=NN(c2ccccc2)C(=O)/C1=C\c1cc(C)n(-c2ccccc2)c1C,-5%
COc1ccc(Oc2ncc3ncc(=O)n(Cc4ccc(F)cc4)c3n2)cc1,10%
CCCOc1ncnc2c1[nH]c1ccc(OC)cc12,-12%[57.5 µM]
CC(=O)Nc1ccc(/C=N/Nc2nc3ccccc3s2)cc1,-5%[57.5 µM]
Cc1cc(N=Nc2ccc(Cl)cc2)cc(CN2CCOCC2)c1O,16µM*
NCCOB(c1ccccc1)c1ccccc1,9%
O=C(Nc1cccc(F)c1)N1CC2(CCN(C(=O)c3cc(C(F)(F)F)cc(C(F)(F)F)c3)CC2)C1,1%
CN(C)c1ccc(-c2nc(N3CCNCC3)c3ccccc3n2)cc1,11%
Cn1c2c(c(=O)c3ccccc31)C[C@@H](O)C(C)(C)O2,-6%
C/C(=C\C[Si](C)(C)C)CCC=O,-9%
Cc1nc2ccccc2nc1OCc1ccccc1,-3%
CCCCCCCc1cc2c(cn1)C(=O)C(C)(OC(C)=O)C(O)=C2Cl (stereo not drawn),-11%
CCCCC#Cc1nc(N)c2ncn([C@@H]3O[C@H](C(=O)NCC)[C@@H](O)[C@H]3O)c2n1,-6%
CCCCCc1cc(=O)oc2c(C(CCN3CCCC(C)C3)c3cc(OC)c(OC)c(OC)c3)c(OC)cc(OC)c12 (stereo not drawn),40µM*
COc1cc(/C=N/Nc2nc(-c3ccc(S(=O)(=O)N(C)C)cc3)cs2)ccc1O,8.9µM*
COCC(=O)N1CCC2(CCCN(c3ccc(-c4ccccc4)cc3)C2)CC1,17%
CCCCC[C@H](O)/C=C/C=C\C/C=C\C=C\[C@@H](O)CCCC(=O)O,-13%
CCCCN1C(=O)c2ccc(C(=O)Nc3ccc(C)c(S(=O)(=O)N(C)C)c3)cc2C1=O,25µM*
Cc1cc(-c2ccccc2)nc2cc(C(=O)NCCCn3ccnc3)nn12,-2%
CCOC(=O)C1=C(SCC)c2cc3c(n2C1=O)CCCC3,25µM*
FC(F)(F)c1cc(NC(=S)NC23CC4CC(CC(C4)C2)C3)cc(C(F)(F)F)c1,-1%
O=C(c1ccco1)N1CCC2(CC1)CCN(c1ccccn1)CC2,11%
SMILES,ERK EGF inh
C=C(CO)C1Cc2c(ccc3c(=O)c4c(oc23)COc2cc(OC)c(OC)cc2-4)O1 (stereo not drawn),-17%
CC(Sc1cccc[n+]1[O-])C(=O)Nc1ccc([N+](=O)[O-])cc1Cl (stereo not drawn),5%
COc1cccc2[nH]c3c(N4CCc5ccccc5C4)ncnc3c12,22µM*
COc1cccc([C@@H]2Oc3ccc(OC)cc3C[C@H]2OC(=O)N[C@H](C)C2CCCCC2)c1,-14%
COc1cccc(-c2cc(=O)c3ccccc3o2)c1N,5µM*!
COc1ccccc1N1C(=O)C2CCC(c3ccccc3)CC2C1=O (stereo not drawn),5%
COCCNC(=O)c1cnn2c(C(F)F)cc(-c3ccc(C)cc3)nc12,-12%
O=C(Nc1ccc(OC(F)(F)F)cc1)c1ccc(-n2cncn2)nc1,-10%
O=C1CC(c2ccc(Br)cc2)NC(c2ccc(Br)cc2)C1c1ccccc1 (stereo not drawn),3%
C/C(=N\Nc1ccc(S(=O)(=O)Nc2ccccc2)cc1[N+](=O)[O-])c1ccncc1,-4%
Cc1cc(NC(=O)c2ccccc2F)on1,-3%
C=C(C)C1COc2cc3oc(=O)ccc3cc2O1 (stereo not drawn),20%
O=Nc1ccc2oc(=O)ccc2c1,1%
COc1cccc2c1C(=O)c1c(O)c3c(c(O)c1C2=O)C[C@](O)(C(=O)CO)C[C@H]3O[C@@H]1C[C@H](N)[C@H](O)[C@H](C)O1,-2%[25.7 µM]
CCN1/C(=C2\C(=O)N(c3ccccc3)N=C2C)C=Cc2cc(C)ccc21,-14%
CCc1ccc(NC(=O)CSCCN2C(=O)c3ccccc3C2=O)cc1,-12%
COc1ccc(N2CCN(c3ccc(C(N)=O)cc3[N+](=O)[O-])CC2)cc1,1%
Cc1cc(NC(=O)c2ccc(Cl)c([N+](=O)[O-])c2)no1,-5%[57.5 µM]

# Compound activity as filed in PubChem.
